Assay results taken from the supplement of paper PMC11732987, “Enantioselective OTUD7B fragment discovery through chemoproteomics screening and high-throughput optimisation” (Communications Chemistry, 2025).

Key:
Test in all cases: log2 ratio of Biotin-Ahx-Ub-VS probe labelling (fragment/DMSO); higher = less target engagement (more negative = stronger competition), active = hit call of the paper (q ≤ 0.05, log2 ratio ≤ -1)
Details in all cases: compound concentration: 200 uM; treatment time: 3 h
[1] = molecular target: USP34 (UniProt Q70CQ2)
Method in brief: (§1)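 Each value is an average log2 ratio of fragment to vehicle, tested by unpaired t-test. The underlying Spectronaut label-free quantities were global-median-normalised, and only proteins with ≥2 unique peptides were included. Triplicate HEK293T lysate samples (495 µg) were exposed to fragment at 200 µM or vehicle for 3 h, then to Biotin-Ahx-Ub-VS at 0.5 µM final for 1 h, before NeutrAvidin enrichment of labelled DUBs, LysC and trypsin digestion, and diaPASEF LC-MS/MS.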

[2] = molecular target: T1, USP36 (UniProt Q9P275)
T1 sequence (whole entry): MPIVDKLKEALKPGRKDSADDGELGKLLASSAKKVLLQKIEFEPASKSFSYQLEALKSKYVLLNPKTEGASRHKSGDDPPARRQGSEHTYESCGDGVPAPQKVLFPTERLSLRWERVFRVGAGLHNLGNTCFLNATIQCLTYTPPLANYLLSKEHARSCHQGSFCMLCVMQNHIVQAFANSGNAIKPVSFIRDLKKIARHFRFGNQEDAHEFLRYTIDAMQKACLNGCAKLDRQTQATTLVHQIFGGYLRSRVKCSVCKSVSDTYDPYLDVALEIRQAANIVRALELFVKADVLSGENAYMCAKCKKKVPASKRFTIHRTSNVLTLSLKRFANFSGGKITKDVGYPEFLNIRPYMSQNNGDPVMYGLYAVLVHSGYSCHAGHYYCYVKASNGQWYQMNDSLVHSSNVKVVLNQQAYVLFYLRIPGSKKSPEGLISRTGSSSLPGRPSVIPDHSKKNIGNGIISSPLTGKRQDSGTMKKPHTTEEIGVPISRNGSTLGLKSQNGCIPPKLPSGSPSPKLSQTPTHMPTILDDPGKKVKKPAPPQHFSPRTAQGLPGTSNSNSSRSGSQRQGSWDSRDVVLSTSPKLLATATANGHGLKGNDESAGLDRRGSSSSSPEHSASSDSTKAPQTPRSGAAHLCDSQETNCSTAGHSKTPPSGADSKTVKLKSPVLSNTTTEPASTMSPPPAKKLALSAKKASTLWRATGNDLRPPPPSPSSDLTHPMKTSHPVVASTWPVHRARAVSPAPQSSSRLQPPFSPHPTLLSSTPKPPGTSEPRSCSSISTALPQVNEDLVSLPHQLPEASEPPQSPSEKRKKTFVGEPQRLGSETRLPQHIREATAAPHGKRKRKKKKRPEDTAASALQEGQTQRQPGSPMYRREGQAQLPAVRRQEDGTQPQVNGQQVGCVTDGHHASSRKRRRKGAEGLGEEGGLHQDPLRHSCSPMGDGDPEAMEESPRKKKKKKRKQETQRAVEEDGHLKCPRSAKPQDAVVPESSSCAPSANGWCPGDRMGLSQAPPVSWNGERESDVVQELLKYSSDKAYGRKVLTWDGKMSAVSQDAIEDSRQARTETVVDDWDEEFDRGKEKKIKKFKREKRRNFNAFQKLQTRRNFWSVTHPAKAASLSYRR
Method in brief: as §1

[3] = molecular target: T2, USP38 (UniProt Q8NB14)
T2 sequence (whole entry): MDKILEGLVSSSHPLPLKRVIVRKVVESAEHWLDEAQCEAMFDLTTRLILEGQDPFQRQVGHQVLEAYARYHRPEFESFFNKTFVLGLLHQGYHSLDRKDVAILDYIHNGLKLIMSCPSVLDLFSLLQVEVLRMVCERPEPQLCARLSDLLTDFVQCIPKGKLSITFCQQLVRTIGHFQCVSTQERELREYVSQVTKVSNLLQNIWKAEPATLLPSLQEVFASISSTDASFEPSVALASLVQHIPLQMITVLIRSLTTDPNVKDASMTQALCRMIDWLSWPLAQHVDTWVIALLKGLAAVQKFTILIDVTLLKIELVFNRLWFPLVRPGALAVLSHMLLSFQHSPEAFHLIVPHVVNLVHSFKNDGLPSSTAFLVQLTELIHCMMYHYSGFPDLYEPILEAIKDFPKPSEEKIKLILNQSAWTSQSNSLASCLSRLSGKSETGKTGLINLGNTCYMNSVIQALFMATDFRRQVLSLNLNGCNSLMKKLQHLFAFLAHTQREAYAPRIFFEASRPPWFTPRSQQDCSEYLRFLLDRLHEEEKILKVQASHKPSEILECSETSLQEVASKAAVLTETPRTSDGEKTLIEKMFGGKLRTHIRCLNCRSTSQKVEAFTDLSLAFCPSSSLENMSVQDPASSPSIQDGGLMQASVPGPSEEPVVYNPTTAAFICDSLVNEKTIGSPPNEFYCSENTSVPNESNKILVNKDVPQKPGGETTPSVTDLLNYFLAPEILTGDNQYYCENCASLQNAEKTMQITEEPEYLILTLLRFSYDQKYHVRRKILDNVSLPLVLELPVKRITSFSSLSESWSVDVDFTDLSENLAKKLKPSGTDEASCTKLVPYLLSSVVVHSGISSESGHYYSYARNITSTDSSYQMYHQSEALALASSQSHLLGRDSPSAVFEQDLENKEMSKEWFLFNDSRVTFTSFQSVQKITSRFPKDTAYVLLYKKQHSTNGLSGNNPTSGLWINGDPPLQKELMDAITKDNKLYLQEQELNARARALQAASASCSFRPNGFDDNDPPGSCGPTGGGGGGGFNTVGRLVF
Method in brief: as §1

[4] = molecular target: T3, USP39 (UniProt Q53GS9)
T3 sequence (whole entry): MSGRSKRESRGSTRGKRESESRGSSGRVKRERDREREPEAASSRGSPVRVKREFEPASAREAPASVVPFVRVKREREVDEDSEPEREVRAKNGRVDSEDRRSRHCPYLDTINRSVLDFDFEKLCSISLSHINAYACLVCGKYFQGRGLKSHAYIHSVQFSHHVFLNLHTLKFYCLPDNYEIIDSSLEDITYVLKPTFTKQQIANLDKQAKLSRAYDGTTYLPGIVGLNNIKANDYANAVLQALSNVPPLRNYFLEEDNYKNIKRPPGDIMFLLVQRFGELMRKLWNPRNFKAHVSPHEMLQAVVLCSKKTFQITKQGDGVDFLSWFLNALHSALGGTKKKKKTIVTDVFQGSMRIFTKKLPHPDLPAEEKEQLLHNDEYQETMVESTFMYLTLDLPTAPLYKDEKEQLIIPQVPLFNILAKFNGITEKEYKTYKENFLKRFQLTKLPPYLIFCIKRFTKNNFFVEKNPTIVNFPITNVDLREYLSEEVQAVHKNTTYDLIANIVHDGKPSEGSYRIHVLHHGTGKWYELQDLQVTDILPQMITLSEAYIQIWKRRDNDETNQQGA
Method in brief: as §1

[5] = molecular target: T4, USP4 (UniProt Q13107)
T4 sequence (whole entry): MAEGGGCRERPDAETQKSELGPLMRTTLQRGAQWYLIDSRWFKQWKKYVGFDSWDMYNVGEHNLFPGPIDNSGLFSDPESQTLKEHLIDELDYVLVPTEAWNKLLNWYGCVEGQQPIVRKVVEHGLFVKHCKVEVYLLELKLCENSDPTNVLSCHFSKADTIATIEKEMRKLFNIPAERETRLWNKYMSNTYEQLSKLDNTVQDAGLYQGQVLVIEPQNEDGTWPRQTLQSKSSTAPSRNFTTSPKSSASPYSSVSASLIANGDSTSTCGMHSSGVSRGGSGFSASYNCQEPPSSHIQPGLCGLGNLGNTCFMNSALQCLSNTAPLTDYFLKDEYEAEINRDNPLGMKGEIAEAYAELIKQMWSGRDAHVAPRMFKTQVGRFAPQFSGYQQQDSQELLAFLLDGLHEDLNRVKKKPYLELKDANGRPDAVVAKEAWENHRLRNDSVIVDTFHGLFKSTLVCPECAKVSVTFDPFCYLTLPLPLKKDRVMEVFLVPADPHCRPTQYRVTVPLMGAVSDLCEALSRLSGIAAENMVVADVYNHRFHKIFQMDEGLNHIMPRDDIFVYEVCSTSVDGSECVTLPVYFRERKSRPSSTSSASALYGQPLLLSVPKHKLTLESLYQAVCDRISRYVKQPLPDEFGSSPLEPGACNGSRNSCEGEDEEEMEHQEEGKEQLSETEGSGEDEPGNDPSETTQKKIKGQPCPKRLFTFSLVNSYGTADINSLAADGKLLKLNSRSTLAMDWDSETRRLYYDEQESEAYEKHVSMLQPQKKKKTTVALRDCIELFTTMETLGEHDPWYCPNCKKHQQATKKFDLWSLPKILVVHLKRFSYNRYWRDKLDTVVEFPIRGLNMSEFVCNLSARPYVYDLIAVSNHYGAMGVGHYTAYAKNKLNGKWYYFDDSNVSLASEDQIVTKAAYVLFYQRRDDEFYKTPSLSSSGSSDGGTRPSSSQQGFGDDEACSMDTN
Method in brief: as §1

Measured: log2 ratio of Biotin-Ahx-Ub-VS probe labelling

USP34, sequence (Q70CQ2 whole entry, the tested form may be a part): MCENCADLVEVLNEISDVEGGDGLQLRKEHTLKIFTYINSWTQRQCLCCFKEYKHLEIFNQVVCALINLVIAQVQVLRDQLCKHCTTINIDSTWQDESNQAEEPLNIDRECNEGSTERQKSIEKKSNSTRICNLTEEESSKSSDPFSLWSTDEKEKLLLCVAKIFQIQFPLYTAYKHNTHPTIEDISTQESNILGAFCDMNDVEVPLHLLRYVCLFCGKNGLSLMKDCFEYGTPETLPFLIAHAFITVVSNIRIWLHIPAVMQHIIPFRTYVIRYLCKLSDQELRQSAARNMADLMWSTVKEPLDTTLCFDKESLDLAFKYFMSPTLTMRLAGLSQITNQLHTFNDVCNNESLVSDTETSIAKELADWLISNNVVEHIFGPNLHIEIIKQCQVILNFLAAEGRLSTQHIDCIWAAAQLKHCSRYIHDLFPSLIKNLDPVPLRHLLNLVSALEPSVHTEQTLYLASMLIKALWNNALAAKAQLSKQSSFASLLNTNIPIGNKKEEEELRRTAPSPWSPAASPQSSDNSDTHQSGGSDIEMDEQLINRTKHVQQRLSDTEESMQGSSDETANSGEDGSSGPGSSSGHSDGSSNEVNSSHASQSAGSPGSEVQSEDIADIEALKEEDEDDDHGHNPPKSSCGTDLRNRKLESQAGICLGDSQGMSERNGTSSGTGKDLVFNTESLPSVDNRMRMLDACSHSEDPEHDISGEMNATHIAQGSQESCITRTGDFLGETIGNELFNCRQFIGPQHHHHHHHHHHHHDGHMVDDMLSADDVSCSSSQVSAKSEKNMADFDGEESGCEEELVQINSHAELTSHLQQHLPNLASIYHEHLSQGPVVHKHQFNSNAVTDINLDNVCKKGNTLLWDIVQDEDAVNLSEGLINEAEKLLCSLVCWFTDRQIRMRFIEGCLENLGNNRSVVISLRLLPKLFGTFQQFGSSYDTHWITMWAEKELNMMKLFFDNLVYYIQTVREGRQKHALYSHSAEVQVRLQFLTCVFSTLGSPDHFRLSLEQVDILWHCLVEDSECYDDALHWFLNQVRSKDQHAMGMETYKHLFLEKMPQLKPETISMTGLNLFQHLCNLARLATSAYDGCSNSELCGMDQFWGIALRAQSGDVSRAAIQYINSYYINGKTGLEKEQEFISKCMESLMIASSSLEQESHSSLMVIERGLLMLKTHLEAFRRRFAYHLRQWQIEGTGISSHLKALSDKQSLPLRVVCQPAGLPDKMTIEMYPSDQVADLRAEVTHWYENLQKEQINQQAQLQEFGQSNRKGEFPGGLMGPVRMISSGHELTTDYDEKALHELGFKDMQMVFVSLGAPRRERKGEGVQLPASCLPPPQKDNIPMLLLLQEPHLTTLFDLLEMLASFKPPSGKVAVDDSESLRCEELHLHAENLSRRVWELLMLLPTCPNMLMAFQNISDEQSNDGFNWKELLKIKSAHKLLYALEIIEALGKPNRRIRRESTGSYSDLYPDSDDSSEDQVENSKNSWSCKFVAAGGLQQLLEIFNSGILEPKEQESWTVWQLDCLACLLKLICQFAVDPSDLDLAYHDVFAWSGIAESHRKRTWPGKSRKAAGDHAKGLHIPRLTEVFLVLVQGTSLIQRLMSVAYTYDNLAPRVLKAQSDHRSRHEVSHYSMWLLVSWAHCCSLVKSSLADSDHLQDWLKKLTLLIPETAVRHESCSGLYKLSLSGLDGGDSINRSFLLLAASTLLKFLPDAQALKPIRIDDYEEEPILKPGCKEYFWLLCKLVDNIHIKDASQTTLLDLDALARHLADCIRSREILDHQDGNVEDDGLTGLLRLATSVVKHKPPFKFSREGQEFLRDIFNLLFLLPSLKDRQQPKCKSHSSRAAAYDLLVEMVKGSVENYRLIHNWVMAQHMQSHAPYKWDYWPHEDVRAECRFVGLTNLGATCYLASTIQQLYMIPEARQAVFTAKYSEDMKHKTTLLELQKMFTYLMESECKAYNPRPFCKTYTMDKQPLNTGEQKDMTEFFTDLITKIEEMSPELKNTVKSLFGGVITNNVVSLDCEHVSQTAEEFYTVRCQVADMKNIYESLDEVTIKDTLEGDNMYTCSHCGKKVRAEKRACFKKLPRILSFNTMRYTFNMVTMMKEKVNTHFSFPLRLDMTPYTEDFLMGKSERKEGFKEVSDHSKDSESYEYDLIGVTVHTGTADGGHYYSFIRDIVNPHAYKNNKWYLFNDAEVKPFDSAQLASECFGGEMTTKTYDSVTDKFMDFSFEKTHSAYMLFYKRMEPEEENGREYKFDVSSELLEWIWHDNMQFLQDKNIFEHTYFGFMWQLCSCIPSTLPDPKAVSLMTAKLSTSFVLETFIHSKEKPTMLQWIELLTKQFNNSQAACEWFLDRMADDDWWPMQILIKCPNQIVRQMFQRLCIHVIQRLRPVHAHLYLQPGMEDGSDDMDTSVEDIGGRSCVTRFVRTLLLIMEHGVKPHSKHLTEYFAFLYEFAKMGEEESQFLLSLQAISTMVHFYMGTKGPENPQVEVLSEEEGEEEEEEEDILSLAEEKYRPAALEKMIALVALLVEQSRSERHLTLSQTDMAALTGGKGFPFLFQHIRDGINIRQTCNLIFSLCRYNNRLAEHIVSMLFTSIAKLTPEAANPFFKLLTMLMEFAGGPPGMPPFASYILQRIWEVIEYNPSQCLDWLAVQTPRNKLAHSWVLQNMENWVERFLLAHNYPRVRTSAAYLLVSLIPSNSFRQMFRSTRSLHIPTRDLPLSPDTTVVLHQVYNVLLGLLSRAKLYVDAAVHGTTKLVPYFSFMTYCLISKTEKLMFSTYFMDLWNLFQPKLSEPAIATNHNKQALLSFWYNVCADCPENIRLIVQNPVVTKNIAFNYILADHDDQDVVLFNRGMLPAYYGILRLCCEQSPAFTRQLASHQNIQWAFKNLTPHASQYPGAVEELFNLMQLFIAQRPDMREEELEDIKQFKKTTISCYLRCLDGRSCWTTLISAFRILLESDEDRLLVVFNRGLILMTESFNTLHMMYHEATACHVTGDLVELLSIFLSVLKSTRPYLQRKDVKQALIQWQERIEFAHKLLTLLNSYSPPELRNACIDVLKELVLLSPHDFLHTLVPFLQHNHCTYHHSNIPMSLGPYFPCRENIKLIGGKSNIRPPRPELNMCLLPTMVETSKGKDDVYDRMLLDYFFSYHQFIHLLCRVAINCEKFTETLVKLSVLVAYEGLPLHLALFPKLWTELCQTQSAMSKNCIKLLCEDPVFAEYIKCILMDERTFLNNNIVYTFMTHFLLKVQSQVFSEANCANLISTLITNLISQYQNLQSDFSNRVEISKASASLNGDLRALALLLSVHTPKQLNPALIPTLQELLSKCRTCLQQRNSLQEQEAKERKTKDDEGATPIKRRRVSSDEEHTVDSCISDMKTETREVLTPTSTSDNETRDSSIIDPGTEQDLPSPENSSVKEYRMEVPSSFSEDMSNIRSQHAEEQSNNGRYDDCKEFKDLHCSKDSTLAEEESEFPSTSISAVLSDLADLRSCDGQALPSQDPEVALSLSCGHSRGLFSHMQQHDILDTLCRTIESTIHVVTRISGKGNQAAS

O=C(CCl)N1CCC(S(=O)(=O)c2ccc(F)cc2)CC1
inactive: [1] -0.128 | [2] -0.00998 | [3] -0.00588 | [4] 0.031 | [5] -0.218
